AI-2 QS mod = Vibrio harveyi AI-2 quorum sensing modulation. Vibrio harveyi JMH597 AI-2 luminescence/OD600 ratio, 9 h; hits give low values; strain lacks LuxN and CqsS sensors; 0 = neutral-control median. activity change, % at 7.5 µM. 300,000 compounds, 0.4% hits. AID 2094; in the data active = activity change below about -75%, passing the limit was not always enough; inconclusive = no clear call, values can overlap the other calls;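 also: luminescence divided by OD600 gain over 9 h not by final OD600 alone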
VLA-4 inh = inhibition in a human VLA-4 binding assay; VLA-4 expressing cells, ligand binding flow cytometry; inhibition, % (about 7 µM as worked out from the volumes in the protocol); 330,000 compounds, 0.2% hits; AID 2557; in the data active = inhibition above about 50%
Pemphigus Ab inh = human desmoglein-3 autoantibody binding inhibition; P32926; DSG3-coupled beads, scFv-anti-DSG3-GFP binding, flow cytometry; hits give low values; binding (percent of control), % at 10 µM; 310,000 compounds, 0.48% hits;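 active = binding more than 3 SD below its plate's average and above zero; inconclusive = below that plate limit but binding exactly zero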;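 also: hits lower antibody fragment binding to DSG3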
NTR1 agonist = NTR1 (human) agonism; NTR1-U2OS beta-arrestin-GFP spot imaging, agonist mode; activation, % at 20 µM; 330,000 compounds, 0.17% hits;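 active = activation at or above 40% of the spot to cytoplasm intensity ratio, with at least 20 cells analyzed; inconclusive = wells under 20 cells, flagged as cytotoxic or low count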;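 also: 0% = DMSO without peptide and 100% = 100 nM NTR1 peptide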
Target sequence (P30989 whole entry, looked up): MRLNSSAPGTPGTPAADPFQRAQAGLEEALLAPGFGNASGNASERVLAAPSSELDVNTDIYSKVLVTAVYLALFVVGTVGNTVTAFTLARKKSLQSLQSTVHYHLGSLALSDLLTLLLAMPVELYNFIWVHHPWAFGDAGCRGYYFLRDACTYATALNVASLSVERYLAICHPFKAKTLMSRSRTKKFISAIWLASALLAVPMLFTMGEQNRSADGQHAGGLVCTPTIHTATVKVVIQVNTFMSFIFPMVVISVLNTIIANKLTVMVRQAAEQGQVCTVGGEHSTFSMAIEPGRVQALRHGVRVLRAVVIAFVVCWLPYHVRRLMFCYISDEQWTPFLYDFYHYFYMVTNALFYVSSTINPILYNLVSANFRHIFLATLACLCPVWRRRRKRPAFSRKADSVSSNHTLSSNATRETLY
JMH597 growth rt = retest: blocks Vibrio harveyi JMH597 growth | shares compounds with AI-2 QS mod | OD600 absorbance, 9 h; lacks LuxN and CqsS sensors | growth inhibition, % at 7.5 µM | 750 compounds, 1% hits | AID 2726;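 active = every replicate shows growth inhibition above 50%; inconclusive = at least half, but not all, replicates pass that cutoff; inactive = fewer than half of replicates pass it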
BB721 const-QS lum = retest counter-screen: lowers luminescence of constitutive-QS Vibrio harveyi BB721. shares compounds with AI-2 QS mod. 9 h. inhibition, % at 7.5 µM. 750 compounds, 95% hits;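 active = inhibition above about 80% in every replicate, not just on average, limit read from the data; inconclusive = at least half of replicates past the limit, but not all; inactive = fewer than half of replicates past the limit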
BB721 growth rt = retest Vibrio harveyi BB721 growth inhibition. OD600 absorbance, 9 h. 750 compounds, 3% hits. growth inhibition, % at 7.5 µM. AID 2728. shares compounds with AI-2 QS mod;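 active = every replicate shows growth inhibition above 50%; inconclusive = at least half but not all replicates above 50% inhibition; inactive = under half of replicates above 50% inhibition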
JMH597 AI-2 mod = Vibrio harveyi AI-2 signaling luminescence modulation – JMH597 strain, confirmation; shares compounds with AI-2 QS mod; Vibrio harveyi JMH597 AI-2 quorum sensing luminescence, 9 h; luxN and CqsS knockout, AI-2 only; inhibition, % at 7.5 µM; 750 compounds, 97% hits; AID 2736;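 active = every replicate shows more than 75% inhibition of signal versus neutral control wells; inconclusive = half to three quarters of replicates exceed 75% inhibition; inactive = fewer than half of replicates exceed 75% inhibition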
Numbers without * were called inactive. Hits are enriched below; roughly 1.1% of the tested compounds scored in any of these assays.

Cc1nc(C)c(C(=O)Nc2ccc(Oc3ccccc3)cc2)o1 was read as AI-2 QS mod -82.8*, VLA-4 inh -2.9, Pemphigus Ab inh 97.1, NTR1 agonist 0.8, JMH597 growth rt 11.1, BB721 const-QS lum 90.6*, BB721 growth rt -43.0 and JMH597 AI-2 mod 94.0*.
CSc1ncccc1C(=O)OCc1cccc([N+](=O)[O-])c1 was read as AI-2 QS mod -2.1, VLA-4 inh -4.7, Pemphigus Ab inh 113.4 and NTR1 agonist 0.3.
`CCOC(=O)c1cc2c(ccc3ccccc32)oc1=O` gave AI-2 QS mod 34.2, VLA-4 inh 4.8, Pemphigus Ab inh 101.0 and NTR1 agonist 1.8.
For Cc1nn(CC(=O)Nc2ccc(C(=O)N3CCCC3)cc2)c(=O)c2ccccc12 the results were AI-2 QS mod -82.7*, VLA-4 inh -5.7, NTR1 agonist -0.8, JMH597 growth rt -28.9, BB721 const-QS lum 94.5*, BB721 growth rt -22.2 and JMH597 AI-2 mod 95.8*.
For CCCn1nc(C(=O)Nc2cccc(S(=O)(=O)N(C)c3ccccc3)c2)c2ccccc2c1=O the results were VLA-4 inh 10.5, Pemphigus Ab inh 106.1 and NTR1 agonist 1.0.
`CC(Nc1ccc(Br)cn1)c1cc(Cl)ccc1O` (stereo unspecified) gave AI-2 QS mod -86.4*, Pemphigus Ab inh 101.5, JMH597 growth rt 33.8, BB721 const-QS lum 96.5*, BB721 growth rt 30.6 and JMH597 AI-2 mod 97.3*.
COc1ccc(CC(=O)NCc2ccc3c(c2)OCO3)cc1 was read as AI-2 QS mod 27.4, VLA-4 inh -0.6, Pemphigus Ab inh 103.6 and NTR1 agonist -0.3.
For O=C(c1ccc2c3n(nc2c1)-c1ccccc1CO3)N1CCCCC1 the results were AI-2 QS mod -84.1*, VLA-4 inh 1.3, Pemphigus Ab inh 97.3, NTR1 agonist 0.7, JMH597 growth rt 24.5, BB721 const-QS lum 88.7*, BB721 growth rt 26.5 and JMH597 AI-2 mod 95.1*.
`c1ccc(OCc2cc(-c3ccccc3)no2)cc1` gave AI-2 QS mod -96.3*, VLA-4 inh 11.7, Pemphigus Ab inh 103.2, NTR1 agonist 1.0, JMH597 growth rt 1.3, BB721 const-QS lum 99.5*, BB721 growth rt -0.5 and JMH597 AI-2 mod 99.6*.
For Cc1nn(CC(=O)Nc2cccnc2)c(=O)c2ccccc12 the results were AI-2 QS mod -95.5*, VLA-4 inh 4.9, Pemphigus Ab inh 97.4, NTR1 agonist 1.0, JMH597 growth rt -0.7, BB721 const-QS lum 98.5*, BB721 growth rt -8.9 and JMH597 AI-2 mod 99.1*.
`CC1(c2ccccc2)NC(=O)N(CC(=O)NC(=O)NCc2ccco2)C1=O` (stereo unspecified) gave AI-2 QS mod -82.3*, VLA-4 inh 21.5, Pemphigus Ab inh 100.9, NTR1 agonist 1.0, JMH597 growth rt -15.6, BB721 const-QS lum 87.8*, BB721 growth rt -6.0 and JMH597 AI-2 mod 92.1*.
Screening CC(C)COc1ccc(/C(=N/O)c2ccccc2)cc1 returned AI-2 QS mod -84.5*, VLA-4 inh -21.9, Pemphigus Ab inh 101.1, NTR1 agonist 6.6, JMH597 growth rt 19.9, BB721 const-QS lum 94.0*, BB721 growth rt 27.0 and JMH597 AI-2 mod 94.8*.
For CCSc1nnc(Cc2cc(=O)[nH]c(=O)[nH]2)n1-c1ccc(F)cc1 the results were AI-2 QS mod 4.6, VLA-4 inh 13.3, Pemphigus Ab inh 97.1 and NTR1 agonist -2.3.
For Clc1ccc(CON/C=N/c2ncnc3sccc23)cc1 the results were AI-2 QS mod -93.4*, VLA-4 inh 9.3, Pemphigus Ab inh 94.5, NTR1 agonist 2.5, JMH597 growth rt 16.8, BB721 const-QS lum 97.9*, BB721 growth rt 9.7 and JMH597 AI-2 mod 98.6*.
COc1ccc(CCC2(C)OCC(CCCCO)O2)cc1 (stereo unspecified) was read as Pemphigus Ab inh 92.2.
Screening CCS(=O)(=O)c1ccc2oc(Nc3cccc(OC)c3)nc2c1 returned AI-2 QS mod inconclusive, VLA-4 inh -21.9, Pemphigus Ab inh 102.5, NTR1 agonist 4.5, JMH597 growth rt -11.2, BB721 const-QS lum 81.6*, BB721 growth rt -30.6 and JMH597 AI-2 mod 88.2*.
Screening CC1(c2ccccc2)NC(=O)N(CC(=O)Nc2ccc([N+](=O)[O-])cc2)C1=O (stereo unspecified) returned AI-2 QS mod -88.9*, VLA-4 inh 12.0, Pemphigus Ab inh 117.1, NTR1 agonist -1.2, JMH597 growth rt 15.1, BB721 const-QS lum 96.5*, BB721 growth rt 2.3 and JMH597 AI-2 mod 97.6*.
CCc1ccc(CNc2ccc3c(c2)ncn3C)cc1 was read as AI-2 QS mod -90.6*, VLA-4 inh -2.1, NTR1 agonist 5.4, JMH597 growth rt 26.9, BB721 const-QS lum 95.6*, BB721 growth rt 8.2 and JMH597 AI-2 mod 97.9*.
For O=C1N(Cc2ccccc2)CC2(Br)COCOC12O (stereo unspecified) the results were Pemphigus Ab inh 115.9.
For CCC1(c2ccccc2)NC(=O)N(CC(=O)Nc2ccc(OC)nc2)C1=O (stereo unspecified) the results were AI-2 QS mod -87.6*, VLA-4 inh 6.9, NTR1 agonist -0.1, JMH597 growth rt 2.0, BB721 const-QS lum 89.8*, BB721 growth rt -0.4 and JMH597 AI-2 mod 94.3*.
Screening O=C(CCCN1CCN(c2ccccc2)CC1)c1ccc(F)cc1 returned Pemphigus Ab inh 105.4.
For O=C(c1cc2cc(F)ccc2[nH]1)N1CCN(C(=O)c2ccco2)CC1 the results were AI-2 QS mod -83.6*, VLA-4 inh 7.5, Pemphigus Ab inh 100.6, NTR1 agonist -1.1, JMH597 growth rt -18.5, BB721 const-QS lum 85.4*, BB721 growth rt 1.7 and JMH597 AI-2 mod 91.0*.
For COc1cccc(OCc2nc(-c3ccc(Br)o3)no2)c1 the results were AI-2 QS mod -82.6*, VLA-4 inh 48.5, Pemphigus Ab inh 109.1, NTR1 agonist 0.5, JMH597 growth rt 38.5, BB721 const-QS lum 95.6*, BB721 growth rt -1.0 and JMH597 AI-2 mod 97.2*.
Screening O=C(Oc1ccc2c(=O)c(Oc3ccc4ccccc4c3)coc2c1)c1cccnc1 returned AI-2 QS mod -89.2*, VLA-4 inh -2.8, Pemphigus Ab inh 108.0, NTR1 agonist -1.8, JMH597 growth rt 18.6, BB721 const-QS lum 96.6*, BB721 growth rt inconclusive and JMH597 AI-2 mod 97.3*.
Screening NC(=O)C1CCCN(CC(=O)Nc2cc(S(=O)(=O)N3CCOCC3)ccc2N2CCCC2)C1 (stereo unspecified) returned VLA-4 inh 0.8 and NTR1 agonist -1.7.
